# Data: paper PMC5540273 (PLoS ONE, 2017)
# Assays:
# Details in all cases: concentration: 1 μM,replicates: in singlicate; n = 1
# [1] = test system: T1, PCTK2
# T1 construct: gene CDK17
# [2] = test system: T2, PCTK3
# T2 construct: gene CDK18
# [3] = test system: PDGFRA
# [4] = test system: PDGFRB
# [5] = test system: PDPK1
# [6] = test system: PFTAIRE2
# [7] = test system: T3, PFTK1
# T3 construct: gene CDK14
# [8] = test system: PHKG1
# [9] = test system: PHKG2
# [10] = test system: PIK3C2B
# [11] = test system: PIK3C2G
# [12] = test system: PIK3CA
# [13] = test system: PIK3CB
# [14] = test system: PIK3CD
# [15] = test system: PIK3CG
# [16] = test system: T4, PIK4CB
# T4 construct: gene PI4KB
# [17] = test system: PIKFYVE
# [18] = test system: PIM1
# [19] = test system: PIM2
# [20] = test system: PIM3
# 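Also: KINOMEscan kinase panel screen.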
SMILES,%Inh [1],%Inh [2],%Inh [3],%Inh [4],%Inh [5],%Inh [6],%Inh [7],%Inh [8],%Inh [9],%Inh [10],%Inh [11],%Inh [12],%Inh [13],%Inh [14],%Inh [15],%Inh [16],%Inh [17],%Inh [18],%Inh [19],%Inh [20]
CC(C)N1C(=O)Cc2cc(Nc3ncc(C(F)(F)F)c(NCc4cccc(S(C)(=O)=O)c4)n3)ccc21,20%,7%,36%,71%,0%,6%,14%,0%,26%,3%,28%,6%,29%,0%,5%,28%,27%,5%,0%,9%
O=C(NCCCN1CCOC1=O)c1cnc(NCc2cc(Cl)ccc2Cl)nc1NC1CCCC1,0%,13%,0%,30%,28%,0%,7%,0%,13%,4%,8%,0%,2%,0%,0%,12%,36%,9%,16%,10%
Cc1occc1-c1nc(N)c(OC[C@@H](N)Cc2c[nH]c3ccccc23)cc1-c1cc2c(C)n[nH]c2cn1 [GSK1660450],0%,0%,0%,49%,0%,100%,45%,84%,11%,0%,7%,0%,0%,10%,0%,0%,0%,97.3%,99.2%,97.7%
C=CC(=O)Nc1cc2c(Nc3ccc(F)c(Cl)c3)ncnc2cc1OCCCN1CCOCC1 [GW781483],0%,0%,77%,15%,0%,15%,0%,0%,0%,2%,0%,0%,60%,0%,42%,21%,20%,2%,0%,0%
COc1ccc(C[C@@H](CN)NC(=O)c2cc(Br)c(-c3ccnc4[nH]ccc34)s2)cc1.Cl.Cl [GSK1389063],0%,0%,62%,96.3%,32%,3%,16%,45%,24%,0%,0%,0%,52%,2%,0%,19%,0%,34%,0%,6%
Cl.Cl.Nc1nc(-c2ccc3c(N)n[nH]c3c2)cc(N2CCCC(NC(=O)c3ccccc3)C2)n1 (stereo not drawn) [GSK2286775],21%,11%,0%,21%,85%,18%,18%,0%,0%,14%,43%,14%,0%,2%,4%,27%,6%,25%,0%,25%
Cc1ccc2c(-c3ccncc3)c(-c3ccc(F)cc3)nn2c1.Cl [GW461484],0%,11%,0%,8%,0%,0%,0%,33%,0%,0%,0%,0%,25%,0%,1%,0%,0%,0%,0%,16%
C[C@@H](Oc1cc(-c2cnn(C3CCNCC3)c2)cnc1N)c1c(Cl)ccc(F)c1Cl,4%,6%,23%,0%,14%,1%,0%,24%,7%,10%,8%,14%,18%,0%,9%,3%,5%,0%,0%,3%
Cc1ccc(-n2nc(C(C)(C)C)cc2NC(=O)Nc2ccc(OCCN3CCOCC3)c3ccccc23)cc1 [GW839464],13%,2%,0%,87%,0%,0%,2%,0%,8%,0%,0%,0%,0%,0%,0%,0%,0%,0%,9%,0%
CCN(CC)CCCCNc1ncc2cc(-c3c(Cl)cccc3Cl)c(NC(=O)NC(C)(C)C)nc2n1,0%,0%,90.1%,100%,0%,0%,0%,0%,0%,27%,6%,8%,91.6%,15%,2%,0%,21%,0%,13%,0%
NC(=O)c1cc(-c2ccccc2)cc2c(C3CCNCC3)c[nH]c12 [GSK301362],0%,0%,0%,67%,0%,21%,17%,17%,0%,0%,0%,0%,0%,6%,2%,0%,0%,17%,0%,7%
O=C(NCCNc1ccnc(NCc2ccc(F)cc2)n1)c1cc2ccccc2s1 [GSK1379944],0%,14%,0%,86%,15%,7%,11%,0%,0%,0%,0%,0%,0%,0%,0%,5%,0%,0%,0%,0%
CNC(=O)c1ccccc1Sc1ccc2c(/C=C/c3ccccn3)n[nH]c2c1,0%,8%,99.9%,100%,0%,14%,2%,16%,0%,0%,0%,0%,0%,11%,2%,0%,43%,0%,0%,6%
Nc1nc(Nc2ccccc2)cc(-c2ccc3c(N)n[nH]c3c2)n1 [GSK2225749],0%,0%,4%,2%,,15%,9%,0%,0%,2%,20%,0%,0%,22%,0%,15%,27%,12%,0%,0%
CCN(CC)CCOc1ccc(Nc2ncc3cc(-c4c(Cl)cccc4Cl)c(=O)n(C)c3n2)cc1 [SB-601273],24%,0%,99.8%,100%,0%,19%,0%,0%,30%,85%,11%,6%,30%,40%,21%,5%,48%,0%,0%,0%
Cl.Cl.NC[C@H](Cc1ccc(C(F)(F)F)cc1)NC(=O)c1cc(Br)c(-c2ccnc3[nH]ccc23)s1 [GSK1487252],0%,0%,28%,54%,0%,5%,0%,0%,0%,0%,61%,0%,0%,0%,0%,0%,12%,35%,0%,0%
CN(C)CC(O)COc1ccc(Nc2nccc(-c3cnn4nc(N5CCOCC5)ccc34)n2)cc1 (stereo not drawn) [GW767488],91.9%,52%,56%,60%,0%,16%,46%,38%,81%,43%,20%,33%,35%,37%,63%,46%,68%,15%,0%,35%
CN(C)CCOc1ccc(-c2cc(-c3c[nH]nc3-c3ccccn3)ccn2)cc1 [GW835314],7%,2%,29%,20%,15%,19%,1%,47%,0%,0%,5%,0%,11%,2%,0%,36%,0%,13%,0%,0%
CCn1c(-c2nonc2N)nc2c(C#CC(C)(C)O)nc(OCCN)cc21.Cl.Cl [GSK902056],0%,0%,0%,4%,0%,0%,0%,0%,0%,0%,0%,0%,0%,5%,0%,9%,19%,25%,0%,11%
Cc1cc(C(=O)Nc2ccc(Oc3ccc4nc(NC(=O)C5CC5)cn4n3)cc2)nn1-c1ccccc1,17%,4%,97.7%,100%,8%,0%,0%,49%,0%,0%,2%,0%,0%,0%,0%,0%,1%,2%,2%,0%
Cc1cc2cn[nH]c2cc1-c1cccc2c(N)c(C(N)=O)nnc12,14%,26%,34%,18%,0%,29%,0%,26%,0%,0%,13%,0%,0%,46%,0%,26%,0%,0%,0%,0%
C[C@H]1Oc2cc(cnc2N)-c2c(nn(C)c2C#N)CN(C)C(=O)c2ccc(F)cc21,1%,29%,0%,10%,41%,10%,12%,54%,100%,0%,20%,0%,0%,0%,0%,0%,19%,21%,19%,12%
CC(C)Nc1cc(-c2ccc3c(N)n[nH]c3c2)nc(N)n1 [GSK2221681],0%,10%,1%,5%,,10%,0%,11%,0%,0%,0%,0%,0%,0%,0%,7%,0%,15%,0%,0%
Cc1n[nH]c2ccc(-c3cc(OC[C@@H](N)Cc4ccccc4)cnc3-c3ccoc3)cc12.O=C(O)C(F)(F)F.O=C(O)C(F)(F)F [GSK507358],0%,0%,0%,50%,0%,0%,9%,0%,0%,0%,0%,0%,0%,0%,0%,0%,8%,29%,90%,47%
Cl.Cl.NC[C@H](CC1CCCCC1)NC(=O)c1cc(Br)c(-c2ccnc3[nH]ccc23)s1 [GSK1581427],0%,0%,22%,75%,0%,63%,28%,20%,19%,0%,0%,0%,0%,0%,0%,1%,0%,1%,0%,0%
C[C@@H]1CCN(C(=O)CC#N)C[C@@H]1N(C)c1ncnc2[nH]ccc12,0%,8%,0%,,0%,0%,21%,15%,13%,0%,0%,0%,0%,0%,0%,0%,36%,0%,0%,0%
Cl.Oc1cc(-c2nc(-c3ccccc3)[nH]c2-c2ccncc2)ccc1Cl [SB-386023],0%,0%,0%,11%,2%,23%,0%,0%,0%,7%,19%,0%,14%,0%,0%,14%,87%,0%,3%,0%
